Data from PubChem BioAssay.
The source made the active and inactive calls.

Assays:
Albumin (Bos taurus) = Albumin (Bos taurus) (UniProt P02769); experiment: compounds binding labelled BSA control protein – biochemical, small-molecule microarray, Alexa647 label, 635/667 nm fluorescence, artefact control for SMM control protein annotation, profiling panel (AID 1118); conditions: BSA-A647 binding, fluorescence 635 nm, higher = more signal;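 note: score merges 667 nm emission intensity and signal-to-noise per printed compound spot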
[1] = probe aXIP binding to arrayed compounds – biochemical, NeuroSMM set, 635/667 nm fluorescence, primary screen (AID 1119); conditions: small-molecule microarray, higher = more signal, called active from +8 up or from −8 down;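 note: probe is the protein aXip251-270 applied at 1 µg/mL to compound-printed slides; binding of probe to printed compounds measured as 667 nm fluorescence plus signal to noise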
[2] = probe aNOTCH3 binding on compound microarray – biochemical, small-molecule microarray, 635/667 nm fluorescence, primary screen (AID 1120); conditions: higher = more signal;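 note: probe is a biotin-tagged antibody raised against NOTCH3 rather than NOTCH3 protein; score merges spot fluorescence near 667 nm with spot signal to noise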
[3] = probe aNOTCH2 binding on compound microarray – biochemical, small-molecule microarray, 635/667 nm fluorescence, primary screen (AID 1121); conditions: higher = more signal;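 note: score merges feature fluorescence read at 667 nm with its signal to noise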
[4] = biological target: Carbonic anhydrase 2 (Homo sapiens) (UniProt P00918); experiment: compounds binding carbonic anhydrase 2 – biochemical, small-molecule microarray, Alexa647-labelled CAII, profiling panel (AID 1122); conditions: CAII-A647 binding fluorescence, higher = more signal
[5] = COS7 lysate on small-molecule microarray, probe aHis, 635 nm (AID 1123); conditions: COS7 cell lysate, fluorescence, higher = more signal;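 note: z-score combines 667nm fluorescence intensity with signal-to-noise per printed compound spot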
[6] = probe aLAP1 signal on lysate-treated microarray – cell lysate, small-molecule microarray, COS7 lysate, primary screen (AID 1124); conditions: probe aLAP1, fluorescence, higher = more signal;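 note: lysate comes from COS7 cells expressing LAP1 and is applied at 0.3 µg/mL; score merges spot fluorescence near 667 nm with signal-to-noise over triplicate slides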
Sam68 (KHDRBS1) = experiment: compounds binding KHDRBS1 protein – biochemical, small-molecule microarray, 635 nm fluorescence, primary screen (AID 1125); conditions: higher = more signal;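 note: score merges 667 nm channel intensity with signal to noise over triplicate slides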
[7] = tested on: Chordin-like protein 2 (CHRDL2); experiment: compounds binding chordin-like 2 – biochemical, small-molecule microarray, 635 nm fluorescence, primary screen (AID 1126); conditions: fluorescence 635 nm, higher = more signal;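 note: printed compound slides probed with Chrdl2 protein at 4 µg/mL for 1 h at 4 C; score merges 667 nm emission intensity with signal to noise over three replicate slides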
[8] = biological target: Concanavalin-A (Canavalia ensiformis) (UniProt P02866); experiment: compounds binding concanavalin A lectin – biochemical, small-molecule microarray, Alexa647 label, 635 nm, artefact control for SMM control protein annotation, primary screen (AID 1127); conditions: ConA-A647 binding fluorescence, higher = more signal;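 note: z combines 667 nm emission intensity with signal-to-noise across three replicate slides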
[9] = compounds binding Alexa647 anti-His antibody – biochemical, small-molecule microarray, 635 nm fluorescence, artefact control for SMM control protein annotation, primary screen (AID 1128); conditions: higher = more signal;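 note: score merges feature fluorescence with signal-to-noise for each printed compound spot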
[10] = tested on: Human papillomavirus type 1a E7 protein (residues 1-88); experiment: HPV1a E7 small-molecule binders, primary screen, biochemical, small-molecule microarray, residues 1-88, 635 nm (AID 1129); conditions: small-molecule microarray binding, fluorescence 635 nm; higher = more signal
[11] = biological target: Focal adhesion kinase 1 (Homo sapiens) (UniProt Q05397); experiment: PTK2 protein binding on printed compound slides – biochemical, small-molecule microarray, 635/667 nm fluorescence, BSA, DTT, primary screen (AID 1130); conditions: 635 nm fluorescence, higher = more signal;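 note: composite of spot emission at 667 nm and signal to noise over triplicate slides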
[12] = tested on: Fibrinogen (Alexa647-labelled); experiment: Alexa647-fibrinogen binding to printed small molecules – biochemical, small-molecule microarray, 635/667 nm fluorescence, artefact control for SMM control-protein annotation, profiling panel (AID 1131); conditions: fibrinogen-A647 binding fluorescence, higher = more signal;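 note: z-score merges 667 nm fluorescence with per-spot signal-to-noise over triplicate slides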
[13] = biological target: Follistatin (Homo sapiens) (UniProt P19883); experiment: FST protein binding to printed compounds – biochemical, small-molecule microarray, 635/667 nm fluorescence, primary screen (AID 1132); conditions: 635 nm fluorescence, higher = more signal
[14] = biological target: Fibroblast growth factor 2 (Homo sapiens) (UniProt P09038); experiment: basic fibroblast growth factor binding to printed compounds – biochemical, small-molecule microarray, 635/667 nm fluorescence, primary screen (AID 1133); conditions: FGF2, fluorescence 635/667, higher = more signal
[15] = JC-1 mitochondrial potential readout, lung cancer cells – cell-based, A549, JC-1 fluorescence, basal, 24 h, 100 nL, profiling panel (AID 1138); conditions: higher = more signal;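 note: A549 lung adenocarcinoma cells under basal conditions with no added stimulus; test concentration not given here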
Lefty1 = Lefty1 protein binding to printed compounds – biochemical, small-molecule microarray, 635/667 nm fluorescence, primary screen (AID 1139); conditions: fluorescence 635/667, higher = more signal
[16] = tested on: wheat germ agglutinin (Triticum aestivum), Alexa647-labelled; experiment: Alexa647-WGA lectin binding to printed small molecules – biochemical, small-molecule microarray, 635/667 nm fluorescence, artefact control for SMM control-protein annotation, profiling panel (AID 1140); conditions: WGA-A647 binding, 635 nm fluorescence, higher = more signal;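 note: score merges 667 nm feature emission with signal to noise over triplicate slides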
[17] = biological target: Luciferin 4-monooxygenase (Photinus pyralis) (UniProt P08659); experiment: inhibition of purified Photinus pyralis luciferase – biochemical, luminescence, purified enzyme, 2006 set, primary screen (AID 1141); conditions: purified firefly luciferase, SteadyGlo luminescence, 30 min; higher = more signal, called active from +8 up or from −8 down;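 note: cell-free assay with purified firefly luciferase at 100 ng per well in PBS; test concentration not given here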
Sequence of Luciferin 4-monooxygenase (Photinus pyralis) (P08659 whole entry, looked up): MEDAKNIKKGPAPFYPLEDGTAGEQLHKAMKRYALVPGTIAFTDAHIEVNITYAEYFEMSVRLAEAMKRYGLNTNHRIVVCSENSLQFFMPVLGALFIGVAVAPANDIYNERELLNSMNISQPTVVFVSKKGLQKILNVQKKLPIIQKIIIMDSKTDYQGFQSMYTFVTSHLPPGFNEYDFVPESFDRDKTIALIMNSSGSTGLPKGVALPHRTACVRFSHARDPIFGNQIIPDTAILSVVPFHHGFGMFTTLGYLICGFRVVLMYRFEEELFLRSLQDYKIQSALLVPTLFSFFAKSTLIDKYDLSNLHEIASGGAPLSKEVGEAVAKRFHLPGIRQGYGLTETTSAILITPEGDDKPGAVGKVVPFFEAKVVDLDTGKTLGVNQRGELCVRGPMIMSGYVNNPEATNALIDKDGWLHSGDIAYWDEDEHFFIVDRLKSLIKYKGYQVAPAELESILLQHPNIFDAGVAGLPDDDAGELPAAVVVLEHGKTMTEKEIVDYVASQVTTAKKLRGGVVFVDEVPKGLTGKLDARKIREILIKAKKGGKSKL

Sequence of Focal adhesion kinase 1 (Homo sapiens) (Q05397 whole entry, looked up): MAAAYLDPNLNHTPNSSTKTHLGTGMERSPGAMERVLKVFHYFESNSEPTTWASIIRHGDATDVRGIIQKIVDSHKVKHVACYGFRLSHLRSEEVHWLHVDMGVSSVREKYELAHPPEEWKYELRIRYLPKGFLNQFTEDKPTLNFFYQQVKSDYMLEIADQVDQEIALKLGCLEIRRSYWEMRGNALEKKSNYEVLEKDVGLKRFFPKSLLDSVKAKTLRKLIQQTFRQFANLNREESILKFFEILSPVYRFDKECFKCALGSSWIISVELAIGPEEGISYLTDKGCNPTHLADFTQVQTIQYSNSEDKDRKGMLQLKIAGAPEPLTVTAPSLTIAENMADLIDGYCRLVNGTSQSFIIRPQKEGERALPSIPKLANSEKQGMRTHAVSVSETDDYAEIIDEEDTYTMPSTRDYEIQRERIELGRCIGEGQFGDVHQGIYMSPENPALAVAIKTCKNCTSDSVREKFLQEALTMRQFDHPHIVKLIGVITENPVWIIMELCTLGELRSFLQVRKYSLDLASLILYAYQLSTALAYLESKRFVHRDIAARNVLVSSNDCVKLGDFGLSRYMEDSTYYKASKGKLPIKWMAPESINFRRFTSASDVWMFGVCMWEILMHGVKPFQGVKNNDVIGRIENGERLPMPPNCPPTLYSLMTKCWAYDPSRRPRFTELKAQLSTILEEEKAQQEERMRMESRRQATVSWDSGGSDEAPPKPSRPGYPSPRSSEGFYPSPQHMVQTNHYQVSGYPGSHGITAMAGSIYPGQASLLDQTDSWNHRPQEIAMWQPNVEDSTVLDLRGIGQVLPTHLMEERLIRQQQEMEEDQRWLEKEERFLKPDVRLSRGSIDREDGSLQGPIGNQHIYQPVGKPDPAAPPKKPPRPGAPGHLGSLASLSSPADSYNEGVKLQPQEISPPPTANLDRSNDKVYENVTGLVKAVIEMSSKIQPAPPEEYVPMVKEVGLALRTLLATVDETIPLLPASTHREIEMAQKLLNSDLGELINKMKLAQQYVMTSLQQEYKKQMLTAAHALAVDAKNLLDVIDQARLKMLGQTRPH
Sequence of Fibroblast growth factor 2 (Homo sapiens) (P09038 whole entry, looked up): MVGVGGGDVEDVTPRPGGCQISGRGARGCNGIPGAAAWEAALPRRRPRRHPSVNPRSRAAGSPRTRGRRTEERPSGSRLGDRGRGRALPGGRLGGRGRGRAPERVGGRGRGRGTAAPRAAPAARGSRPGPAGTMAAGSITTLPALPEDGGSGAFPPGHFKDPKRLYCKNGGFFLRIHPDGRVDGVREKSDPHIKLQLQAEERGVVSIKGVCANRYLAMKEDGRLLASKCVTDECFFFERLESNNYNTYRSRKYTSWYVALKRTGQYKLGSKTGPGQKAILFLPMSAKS
Sequence of Concanavalin-A (Canavalia ensiformis) (P02866 whole entry, looked up): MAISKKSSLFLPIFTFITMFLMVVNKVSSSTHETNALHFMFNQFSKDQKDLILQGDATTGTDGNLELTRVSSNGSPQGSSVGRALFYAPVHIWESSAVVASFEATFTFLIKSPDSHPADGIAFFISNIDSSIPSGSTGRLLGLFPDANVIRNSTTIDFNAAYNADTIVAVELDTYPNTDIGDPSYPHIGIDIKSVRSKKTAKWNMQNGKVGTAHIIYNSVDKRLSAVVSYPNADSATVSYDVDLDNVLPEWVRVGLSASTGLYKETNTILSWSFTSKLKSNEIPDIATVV
Sequence of Albumin (Bos taurus) (P02769 whole entry, looked up): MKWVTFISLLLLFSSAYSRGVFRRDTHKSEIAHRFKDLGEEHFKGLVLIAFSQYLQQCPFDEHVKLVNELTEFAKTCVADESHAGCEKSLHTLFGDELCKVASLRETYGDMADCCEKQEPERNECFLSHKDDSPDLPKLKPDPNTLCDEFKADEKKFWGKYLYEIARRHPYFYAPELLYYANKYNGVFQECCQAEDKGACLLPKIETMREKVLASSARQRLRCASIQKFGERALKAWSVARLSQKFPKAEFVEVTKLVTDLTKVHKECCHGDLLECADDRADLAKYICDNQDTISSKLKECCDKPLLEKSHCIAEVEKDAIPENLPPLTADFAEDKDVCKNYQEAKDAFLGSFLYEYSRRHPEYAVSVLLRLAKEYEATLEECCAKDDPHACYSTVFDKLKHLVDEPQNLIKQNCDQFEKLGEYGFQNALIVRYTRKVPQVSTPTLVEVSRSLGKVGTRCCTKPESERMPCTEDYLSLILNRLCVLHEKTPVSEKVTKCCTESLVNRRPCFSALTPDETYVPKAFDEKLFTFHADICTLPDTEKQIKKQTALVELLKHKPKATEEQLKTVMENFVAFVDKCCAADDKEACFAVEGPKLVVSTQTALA
Sequence of Follistatin (Homo sapiens) (P19883 whole entry, looked up): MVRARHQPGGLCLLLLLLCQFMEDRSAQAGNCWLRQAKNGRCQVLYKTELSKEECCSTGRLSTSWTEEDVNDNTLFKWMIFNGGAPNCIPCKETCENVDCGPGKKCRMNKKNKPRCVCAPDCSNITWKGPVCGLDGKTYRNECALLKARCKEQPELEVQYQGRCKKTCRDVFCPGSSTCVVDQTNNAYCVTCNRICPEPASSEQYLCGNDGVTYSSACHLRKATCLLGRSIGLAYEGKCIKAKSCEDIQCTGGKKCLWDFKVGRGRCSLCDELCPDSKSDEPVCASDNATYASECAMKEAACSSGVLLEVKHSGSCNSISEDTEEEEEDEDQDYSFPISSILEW

Row | SMILES | composite z-score (Albumin (Bos taurus)) | composite Z-score [1] | composite z-score [2] | composite z-score [3] | composite z-score [4] | composite z-score [5] | composite z-score [6] | composite z-score (Sam68 (KHDRBS1)) | composite z-score [7] | composite z-score [8] | composite z-score [9] | composite z-score [10] | composite z-score [11] | composite z-score [12] | composite z-score [13] | composite z-score [14] | z-score [15] | composite z-score (Lefty1) | composite z-score [16] | z-score [17]
1 | OCCCC1=CC(c2ccc(CN3CCCC3)cc2)N(Cc2cccc(OC(F)(F)F)c2)CC1 (stereo not given) | 0.465 | 0.451 (inactive) | 0.0642 | -0.0907 | -0.0985 | 0.251 | -0.309 | -0.0506 | 0.248 | -0.796 | -0.299 | -0.377 | 0.213 | -0.575 | 0.611 | 0.215 | 1.17 | 0.326 | -0.227 | -0.222 (inactive)
2 | O=C1O[C@@H](c2ccccc2)[C@@H](c2ccccc2)N2[C@@H](c3ccc(OCCO)cc3)[C@]3(C(=O)Nc4ccc(C#CC5(O)CCCCCC5)cc43)[C@@H](C(=O)Nc3nc4ccccc4s3)[C@H]12 | 0.691 | -0.144 (inactive) | 0.0169 | -0.0664 | 0.608 | 2.31 | 0.36 | 1.29 | 0.583 | 1.01 | 0.0141 | 1.24 | 0.676 | 0.964 | 1.33 | 1.54 | -2.12 | 1.22 | 1.09 | -2.6 (inactive)
3 | COc1ccc(C(=O)Nc2ccc(CN3C(=O)[C@@]4(O[C@@H](CCn5cc(CCO)nn5)[C@H]([Si](C)(C)c5ccc(OC)cc5)[C@H]4C)c4ccccc43)cc2)cc1 | 0.264 | 0.32 (inactive) | 0.0276 | -0.0895 | 0.348 | 0.822 | 0.116 | 1.32 | 0.919 | 1.09 | 1.17 | 1.17 | 0.749 | 0.874 | 1.35 | 1.21 | -0.326 | 1.1 | 0.522 | -0.162 (inactive)
4 | CN(C)C(=O)[C@@]1(Cc2ccccc2CN=[N+]=[N-])COC(c2ccc(OCCCO)cc2)=N1 | 0.819 | -0.0705 (inactive) | -0.0048 | -0.156 | 0.572 | 1.78 | -0.0884 | 0.0673 | -0.781 | 1.04 | 1.81 | 1.15 | 0.652 | 0.949 | -0.0539 | -0.572 | 1.43 | -0.42 | 0.603 | 1.15 (inactive)
5 | C=CC[C@@]1(C(=O)N(C)C)N=C(c2ccc(OCCCO)cc2)O[C@@H]1c1ccccc1CN=[N+]=[N-] | 0.738 | 0.153 (inactive) | 0.438 | 0.0674 | 0.397 | 2.48 | 0.71 | 1.33 | -0.201 | 1.12 | 2.69 | 1.22 | 0.188 | 0.985 | 1.36 | 1.83 | 3.32 | 0.561 | 1.12 | -0.84 (inactive)
6 | C=CCN1Cc2ccccc2[C@H]2OC(c3ccc(OCCCO)cc3)=N[C@@]2(CCS(=O)(=O)c2ccccc2)C1=O | 0.465 | 1.79 (inactive) | 0.0562 | -0.0135 | 0.614 | 3.07 | 0.333 | 1.31 | 0.843 | 1.16 | 2.05 | 1.22 | 0.621 | 0.0869 | 1.37 | 1.37 | 0.35 | 0.507 | 0.77 | -0.884 (inactive)
7 | C=C(COC)/C(=C/C[C@@H](OC(C)=O)c1ccccc1OCCO)c1cnc2ccccc2c1 | -0.209 | 0.72 (inactive) | 0.199 | -0.084 | 0.776 | 1.09 | 0.542 | 1.17 | 0.765 | 0.995 | 0.782 | 1.06 | 0.423 | 0.0866 | 1.43 | 1.12 | -0.159 | 1.54 | 1.2 | -1.47 (inactive)
8 | C=C(COC)C(=O)CC[C@@H](OC(=O)c1ccccc1-c1ccccc1C(=O)O)c1ccc(OCCO)cc1 | -0.238 | 0.081 (inactive) | -0.0491 | -0.154 | 0.784 | 0.113 | 0.238 | 0.576 | 0.319 | -0.0355 | -0.0978 | -0.0905 | -0.0142 | -1.48 | 1.45 | 1.42 | 0.0645 | 1.48 | 0.595 | -3.04 (inactive)
9 | NC(=O)NCC#Cc1ccc2c(c1)[C@]1(C(=O)N2)[C@H](c2ccc(OCCO)cc2)N2[C@H](c3ccccc3)[C@H](c3ccccc3)OC(=O)[C@H]2[C@@H]1C(=O)O | 0.544 | 0.196 (inactive) | -0.0918 | -0.132 | 0.256 | 0.157 | -0.23 | -0.761 | -0.736 | 1.04 | 1.21 | -1.59 | -0.333 | 0.755 | -0.044 | -0.498 | -1.15 | -0.601 | 1.22 | -1.6 (inactive)
10 | C=CC[C@@]12N=C(c3ccc(OCCCO)cc3)O[C@@H]1c1ccccc1N(CCC)C2=O | 0.727 | 0.414 (inactive) | 0.0968 | -0.0617 | 0.326 | 2.73 | -0.227 | 1.29 | 1.24 | 1.06 | 2.58 | 1.22 | 0.359 | 0.512 | 1.52 | 1.72 | 2.58 | 1.31 | 0.777 | -2.23 (inactive)
11 | C=C(COC)C(=O)CC[C@@H](OC(C)=O)c1ccccc1OCCO | -0.145 | -0.975 (inactive) | 0.183 | -0.15 | 0.675 | -0.762 | 0.583 | 0.789 | -0.0113 | -0.0386 | 0.456 | 0.318 | -0.517 | -0.698 | 1.15 | 1.09 | 0.356 | 0.791 | 0.523 | -2.79 (inactive)
